Experimental data published in PubChem BioAssay (NCATS).
Records with an inconclusive call do not appear. Where a call stands in place of a potency, no number is given. The source made the active and inactive calls. The call rests on the fitted dose curve; in most records, active means well fitted curve in the direction sought with a large enough effect; inconclusive means small, poorly fitted or top-dose-only effect, or another doubt; inactive means no such curve, though single readings can be large; an effect the other way counts as inactive or inconclusive.

Columns and labels:
[1] = target: Thioredoxin reductase 1, cytoplasmic (Rattus norvegicus) (UniProt O89049); assay: qHTS Assay for Substrates of Mammalian Selenoprotein Thioredoxin Reductase 1 (TrxR1) (AID 488772);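 further: NADPH fluorescence in the first read after selenite addition and not the 8 min delta; series mostly up to about 57 µM; a drop in NADPH fluorescence below the no-compound background marks a TrxR1 substrate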
Chain of Thioredoxin reductase 1, cytoplasmic (Rattus norvegicus) (O89049 whole entry, looked up): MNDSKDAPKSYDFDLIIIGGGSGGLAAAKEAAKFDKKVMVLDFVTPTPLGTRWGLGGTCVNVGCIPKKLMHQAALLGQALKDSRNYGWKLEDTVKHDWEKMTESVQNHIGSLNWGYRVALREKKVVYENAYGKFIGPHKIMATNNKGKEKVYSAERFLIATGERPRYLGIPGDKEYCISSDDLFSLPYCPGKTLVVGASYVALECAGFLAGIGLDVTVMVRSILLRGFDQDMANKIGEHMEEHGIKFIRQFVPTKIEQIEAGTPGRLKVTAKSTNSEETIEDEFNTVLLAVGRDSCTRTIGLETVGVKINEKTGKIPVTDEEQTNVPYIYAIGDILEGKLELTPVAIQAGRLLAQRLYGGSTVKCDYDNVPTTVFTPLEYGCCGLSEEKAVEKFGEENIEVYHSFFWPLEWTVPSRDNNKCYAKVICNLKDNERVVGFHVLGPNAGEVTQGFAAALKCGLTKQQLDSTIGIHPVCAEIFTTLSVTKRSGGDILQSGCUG
Procedure, shortened: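 Quantitative HTS in Tris-HCl buffer at pH 7.5 with EDTA and Tween-20, using rat TrxR1, 400 uM NADPH and 400 uM selenite (final). A fall in initial NADPH fluorescence relative to background marked substrate behaviour.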

[2] = target: Thioredoxin reductase 1, cytoplasmic (Rattus norvegicus) (UniProt O89049); assay: qHTS Assay for Inhibitors of Mammalian Selenoprotein Thioredoxin Reductase 1 (TrxR1) (AID 488773); conditions: Potency: inhibition; further: nearly all actives have a fitted effect of over 40% in size; further: potency means the concentration at half of the fitted maximal effect
Procedure, shortened: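 Steps: enzyme (90 nM) plus NADPH (400 uM final), 5 min at ~22 deg C; compound added, 15 min; selenite (400 uM final) added; fluorescence followed for 8 min. Concentration-response curves derived from the normalized delta values.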

[3] = target: Flap endonuclease 1 (Homo sapiens) (UniProt P39748); assay: qHTS Validation Assay for the Inhibitors of Human Flap endonuclease 1 (FEN1) (AID 488816); further: potency means the concentration at half of the fitted maximal effect
Chain of Flap endonuclease 1 (Homo sapiens) (P39748 whole entry, looked up): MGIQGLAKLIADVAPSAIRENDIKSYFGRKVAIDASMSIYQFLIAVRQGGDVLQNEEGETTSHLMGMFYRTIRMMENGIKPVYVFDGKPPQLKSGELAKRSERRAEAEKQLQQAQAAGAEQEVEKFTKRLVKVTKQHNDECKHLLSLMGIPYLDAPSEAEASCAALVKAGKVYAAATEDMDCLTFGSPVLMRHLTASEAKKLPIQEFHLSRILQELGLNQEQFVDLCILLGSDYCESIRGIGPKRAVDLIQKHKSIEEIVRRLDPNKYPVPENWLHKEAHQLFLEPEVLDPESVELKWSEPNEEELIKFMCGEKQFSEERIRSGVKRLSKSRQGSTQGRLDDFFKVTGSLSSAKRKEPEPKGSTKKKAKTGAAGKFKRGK
Procedure, shortened: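 Readings taken at 0 and 15 min after starting the reaction with 50 nM (final) substrate supplied the signal. Compounds had first sat with 10 nM FEN1 reagent for 15 min at room temperature. Values come from Hill-equation concentration-response fits.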

[4] = target: M-phase phosphoprotein 8 (Homo sapiens) (UniProt Q99549); assay: qHTS Validation Assay for Inhibitors for MPP8 Chromodomain Interactions with Methylated Histone Tails (AID 488949); further: nearly all actives have a fitted effect of over 55% in size; further: potency means the concentration at half of the fitted maximal effect
Chain of M-phase phosphoprotein 8 (Homo sapiens) (Q99549 whole entry, looked up): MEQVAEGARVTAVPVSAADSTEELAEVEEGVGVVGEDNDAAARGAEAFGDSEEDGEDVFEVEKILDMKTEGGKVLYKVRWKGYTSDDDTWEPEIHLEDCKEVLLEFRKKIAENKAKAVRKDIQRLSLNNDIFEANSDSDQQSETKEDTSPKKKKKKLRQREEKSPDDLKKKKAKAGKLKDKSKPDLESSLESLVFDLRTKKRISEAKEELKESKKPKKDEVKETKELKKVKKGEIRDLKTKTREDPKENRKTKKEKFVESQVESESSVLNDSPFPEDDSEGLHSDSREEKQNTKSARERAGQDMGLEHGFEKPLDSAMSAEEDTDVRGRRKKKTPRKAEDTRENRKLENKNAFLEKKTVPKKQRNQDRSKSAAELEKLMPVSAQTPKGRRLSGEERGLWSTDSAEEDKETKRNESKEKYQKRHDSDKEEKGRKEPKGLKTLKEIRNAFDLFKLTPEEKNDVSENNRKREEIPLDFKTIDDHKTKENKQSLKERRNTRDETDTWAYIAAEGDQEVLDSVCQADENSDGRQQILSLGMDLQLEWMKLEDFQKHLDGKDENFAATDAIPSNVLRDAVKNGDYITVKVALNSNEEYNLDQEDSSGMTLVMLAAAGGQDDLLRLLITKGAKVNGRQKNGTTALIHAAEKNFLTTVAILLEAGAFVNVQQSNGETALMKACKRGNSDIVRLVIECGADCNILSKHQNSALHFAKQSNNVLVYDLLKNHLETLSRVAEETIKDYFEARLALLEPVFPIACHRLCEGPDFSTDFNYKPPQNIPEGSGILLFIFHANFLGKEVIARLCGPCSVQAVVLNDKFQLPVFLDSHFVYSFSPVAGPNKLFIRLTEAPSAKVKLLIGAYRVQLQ
Procedure, shortened: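 MPP8 (50 nM) was pre-bound to 50 nM biotinylated H3(1-18)K9me3 peptide in PBS pH 7.4 with 0.01% Tween-20. Compounds were then added for 30 min at room temperature, and complex disruption was read by AlphaScreen with streptavidin donor and nickel-chelate acceptor beads.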

[5] = target: Chromobox protein homolog 1 (Homo sapiens) (UniProt P83916); assay: qHTS Validation Assay for Inhibitors of HP1-beta Chromodomain Interactions with Methylated Histone Tails (AID 488953); further: nearly all actives have a fitted effect of over 50% in size; further: potency means the concentration at half of the fitted maximal effect
Chain of Chromobox protein homolog 1 (Homo sapiens) (P83916 whole entry, looked up): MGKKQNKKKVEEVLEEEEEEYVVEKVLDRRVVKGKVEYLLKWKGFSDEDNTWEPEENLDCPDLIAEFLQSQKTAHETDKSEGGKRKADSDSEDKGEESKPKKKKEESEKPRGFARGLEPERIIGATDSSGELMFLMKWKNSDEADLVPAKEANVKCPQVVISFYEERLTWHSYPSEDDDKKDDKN
Procedure, shortened: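 Measured as loss of AlphaScreen luminescence from streptavidin donor and nickel acceptor beads (10 ug/mL final) bridging HP1-beta and biotin-H3(1-18)K9me3, each 50 nM. Compounds met the preassembled complex for 30 min at RT.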

[6] = target: Methanococcus maripaludis chaperonin (MmCpn) (UniProt Q6LX38); assay: High-Throughput Screening for Modulators of Cytosolic Chaperonin Activity: MmCpn Primary Screen (AID 488978); further: potency means the concentration at half of the fitted maximal effect
Chain of Methanococcus maripaludis chaperonin (MmCpn) (Q6LX38 1-543): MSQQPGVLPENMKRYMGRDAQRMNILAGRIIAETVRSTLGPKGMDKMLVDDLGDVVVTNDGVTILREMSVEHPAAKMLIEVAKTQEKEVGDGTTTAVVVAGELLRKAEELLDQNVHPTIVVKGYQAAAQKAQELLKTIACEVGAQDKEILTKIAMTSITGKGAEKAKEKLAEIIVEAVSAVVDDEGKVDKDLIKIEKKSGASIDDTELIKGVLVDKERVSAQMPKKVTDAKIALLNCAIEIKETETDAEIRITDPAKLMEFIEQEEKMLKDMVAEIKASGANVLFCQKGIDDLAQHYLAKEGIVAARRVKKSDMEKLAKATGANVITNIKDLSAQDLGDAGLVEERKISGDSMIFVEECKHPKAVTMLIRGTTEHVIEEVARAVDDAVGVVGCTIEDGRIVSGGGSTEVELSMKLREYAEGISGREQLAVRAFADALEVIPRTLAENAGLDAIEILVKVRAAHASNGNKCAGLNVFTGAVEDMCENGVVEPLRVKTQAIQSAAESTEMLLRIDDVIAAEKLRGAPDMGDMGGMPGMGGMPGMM
Procedure, shortened: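 MmCpn at 50 nM final was preincubated 5 min at RT with compound. ATP was then added at 30 uM final for 10 min at 37 C. ADP formed was detected by Transcreener HTRF (665/590 nm).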

[7] = target: Transient receptor potential cation channel subfamily V member 1 (Homo sapiens) (UniProt Q8NER1); assay: HTS Assay for Compounds that Act as Enhancers of the Vanilloid Receptor 1 (AID 488979)
Chain of Transient receptor potential cation channel subfamily V member 1 (Homo sapiens) (Q8NER1 whole entry, looked up): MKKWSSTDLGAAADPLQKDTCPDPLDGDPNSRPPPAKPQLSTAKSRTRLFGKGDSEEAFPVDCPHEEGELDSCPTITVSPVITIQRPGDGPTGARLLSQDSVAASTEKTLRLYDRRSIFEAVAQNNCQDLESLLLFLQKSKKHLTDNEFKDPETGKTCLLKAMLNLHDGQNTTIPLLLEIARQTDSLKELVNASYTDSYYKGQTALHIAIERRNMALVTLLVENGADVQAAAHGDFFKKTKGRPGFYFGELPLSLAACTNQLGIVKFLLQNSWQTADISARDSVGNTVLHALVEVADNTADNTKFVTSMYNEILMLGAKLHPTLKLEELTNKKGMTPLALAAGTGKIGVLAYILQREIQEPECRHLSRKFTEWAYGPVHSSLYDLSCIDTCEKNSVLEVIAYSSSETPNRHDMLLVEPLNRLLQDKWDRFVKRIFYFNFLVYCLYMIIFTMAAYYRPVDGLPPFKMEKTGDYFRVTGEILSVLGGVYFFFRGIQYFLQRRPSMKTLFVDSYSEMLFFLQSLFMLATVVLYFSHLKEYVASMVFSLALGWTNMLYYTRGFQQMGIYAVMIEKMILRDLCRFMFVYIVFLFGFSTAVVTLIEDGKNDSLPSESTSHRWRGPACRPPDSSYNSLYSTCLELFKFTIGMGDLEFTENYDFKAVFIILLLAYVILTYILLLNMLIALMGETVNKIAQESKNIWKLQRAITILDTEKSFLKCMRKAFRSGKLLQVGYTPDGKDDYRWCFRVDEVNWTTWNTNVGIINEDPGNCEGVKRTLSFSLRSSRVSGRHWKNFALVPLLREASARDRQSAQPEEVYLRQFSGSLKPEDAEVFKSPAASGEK
Procedure, shortened: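 Calcium influx kinetics via Fluo-8 (480/520 nm) in TRPV1-expressing cells, 2000/well cultured overnight at 35.5C. Compound-alone read 3 min (agonist phase), followed by EC20 capsaicin challenge for 2 min (enhancer phase).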

[8] = target: Thyrotropin receptor (Homo sapiens) (UniProt P16473); assay: qHTS Assay for Antagonists of the Thyroid Stimulating Hormone Receptor (AID 488980); further: series mostly up to about 58 µM
Chain of Thyrotropin receptor (Homo sapiens) (P16473 whole entry, looked up): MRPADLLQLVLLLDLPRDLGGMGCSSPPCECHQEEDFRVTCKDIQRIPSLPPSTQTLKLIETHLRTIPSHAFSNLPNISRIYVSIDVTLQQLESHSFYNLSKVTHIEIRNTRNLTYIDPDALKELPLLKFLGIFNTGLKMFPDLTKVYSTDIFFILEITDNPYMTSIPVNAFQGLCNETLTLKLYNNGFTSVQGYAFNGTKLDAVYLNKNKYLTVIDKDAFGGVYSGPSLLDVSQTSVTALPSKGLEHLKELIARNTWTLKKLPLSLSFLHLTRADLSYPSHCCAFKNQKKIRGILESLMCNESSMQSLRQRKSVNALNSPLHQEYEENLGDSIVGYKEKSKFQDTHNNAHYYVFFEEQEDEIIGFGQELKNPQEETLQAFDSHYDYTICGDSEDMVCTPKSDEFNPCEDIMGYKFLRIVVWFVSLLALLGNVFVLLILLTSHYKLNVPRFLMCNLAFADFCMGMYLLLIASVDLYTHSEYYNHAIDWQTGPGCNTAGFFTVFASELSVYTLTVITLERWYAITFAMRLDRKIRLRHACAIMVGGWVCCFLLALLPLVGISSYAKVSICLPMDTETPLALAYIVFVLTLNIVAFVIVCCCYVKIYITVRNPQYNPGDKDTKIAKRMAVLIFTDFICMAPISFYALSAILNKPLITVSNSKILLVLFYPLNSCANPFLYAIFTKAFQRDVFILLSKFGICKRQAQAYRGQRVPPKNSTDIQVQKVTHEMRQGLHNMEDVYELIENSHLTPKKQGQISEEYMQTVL
Procedure, shortened: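 TSHR-transfected HEK293 cells (2000/well) in HEPES-buffered HBSS with 70 uM RO 20-1724 were stimulated with 4 nM TSH (EC80, final) in the presence of compound. cAMP was measured by HTRF competition after lysis and 30 min at RT.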

[9] = target: D(1A) dopamine receptor (Homo sapiens) (UniProt P21728); assay: HTS Assay for Allosteric Agonists of the Human D1 Dopamine Receptor: Primary Screen for Potentiators (AID 488982)
Chain of D(1A) dopamine receptor (Homo sapiens) (P21728 whole entry, looked up): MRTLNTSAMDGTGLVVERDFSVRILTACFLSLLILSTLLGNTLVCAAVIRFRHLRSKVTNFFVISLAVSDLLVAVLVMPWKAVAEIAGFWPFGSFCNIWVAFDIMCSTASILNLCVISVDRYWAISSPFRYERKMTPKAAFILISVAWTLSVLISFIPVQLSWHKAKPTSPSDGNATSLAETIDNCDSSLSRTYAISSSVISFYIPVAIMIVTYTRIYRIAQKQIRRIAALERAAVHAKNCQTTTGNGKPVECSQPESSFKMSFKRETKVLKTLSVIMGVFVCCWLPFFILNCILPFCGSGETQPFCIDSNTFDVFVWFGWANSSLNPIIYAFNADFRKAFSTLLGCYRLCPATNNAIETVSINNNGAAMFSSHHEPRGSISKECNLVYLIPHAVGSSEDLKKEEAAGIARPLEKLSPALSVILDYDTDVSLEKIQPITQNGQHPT
Procedure, shortened: (§1)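 Calcium flux in an inducible, force-coupled HEK293 Trex D1 line (overnight at 30 C): agonist mode is the 180 s kinetic read after compound; potentiator mode is the following 180 s read after dopamine at EC20.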

[10] = target: D(1A) dopamine receptor (Homo sapiens) (UniProt P21728); assay: HTS Assay for Allosteric Agonists of the Human D1 Dopamine Receptor: Primary Screen for Agonists (AID 488981); further: potency means the concentration at half of the fitted maximal effect
Procedure, shortened: as §1

SMILES | outcome [1] | Potency [2] | Potency [3] | Potency [4] | Potency [5] | Potency [6] | outcome [7] | outcome [8] | outcome [9] | Potency [10]
CCN(CC)CCOC(=O)C1(C2CCCCC2)CCCCC1 | inactive | inactive | inactive | inactive | inactive | inactive | inactive | inactive | inactive | –
CC(C)(C)[C@]1(O)CCN2C[C@H]3c4ccccc4CCc4cccc(c43)[C@@H]2C1 | inactive | inactive | inactive | inactive | inactive | inactive | – | – | – | –
CC(=O)OCC(=O)[C@@]1(O)CC[C@H]2[C@@H]3CCC4=CC(=O)CC[C@]4(C)[C@H]3C(=O)C[C@@]21C | inactive | inactive | inactive | inactive | inactive | inactive | inactive | – | inactive | inactive
COc1ccc(Cl)cc1C(=O)NCCc1ccc(S(=O)(=O)NC(=O)NC2CCCCC2)cc1 | inactive | inactive | inactive | inactive | inactive | inactive | inactive | inactive | inactive | inactive
CC(C)(C(=O)O)c1ccc(C(O)CCCN2CCC(C(O)(c3ccccc3)c3ccccc3)CC2)cc1 (stereo unspecified) | inactive | inactive | inactive | inactive | inactive | inactive | inactive | inactive | inactive | inactive
CC1=C(CC(=O)O)c2cc(F)ccc2/C1=C\c1ccc(S(C)(=O)=O)cc1 | inactive | inactive | inactive | inactive | 0.006 µM (active) | inactive | inactive | – | inactive | inactive
OCCN1CCN(CCCN2c3ccccc3Sc3ccc(Cl)cc32)CC1 | inactive | inactive | inactive | 28.2 µM (active) | 31.6 µM (active) | inactive | – | inactive | inactive | –
CN1CCN(C2Cc3ccccc3Sc3ccc(Cl)cc32)CC1 (stereo unspecified) | inactive | inactive | inactive | inactive | 14.1 µM (active) | inactive | – | inactive | inactive | –
Nc1cc(=O)[nH]c(N)n1 | inactive | inactive | inactive | inactive | inactive | inactive | inactive | inactive | inactive | inactive
C[C@]12CC[C@@H]3c4ccc(O)cc4CC[C@H]3[C@@H]1CCC2=O | inactive | inactive | inactive | inactive | inactive | inactive | inactive | – | inactive | inactive
CCCn1cnc2c1c(=O)n(CCCCC(C)=O)c(=O)n2C | inactive | inactive | inactive | inactive | inactive | inactive | inactive | inactive | inactive | inactive
NC1CCN(c2cccc(Cl)n2)CC1 | inactive | inactive | inactive | inactive | inactive | inactive | inactive | – | inactive | inactive
CSc1ccc2c(c1)N(CCC1CCCCN1C)c1ccccc1S2 (stereo unspecified) | inactive | inactive | inactive | 11.2 µM (active) | 28.2 µM (active) | inactive | – | inactive | – | inactive
CSc1ccc2c(c1)C(N1CCN(C)CC1)Cc1ccccc1S2 (stereo unspecified) | inactive | inactive | inactive | 44.7 µM (active) | 39.8 µM (active) | inactive | – | – | inactive | inactive
CN(C)CC[C@@H](c1ccc(Cl)cc1)c1ccccn1 | inactive | inactive | inactive | inactive | inactive | inactive | inactive | inactive | inactive | inactive
CCCCCCCCCCCCCCCC(=O)NCCO | inactive | inactive | inactive | inactive | inactive | inactive | inactive | inactive | inactive | inactive
C#CCN(C)Cc1ccccc1 | inactive | inactive | inactive | inactive | inactive | inactive | – | inactive | inactive | inactive
CC(CN(C)C)CN1c2ccccc2CCc2ccccc21 (stereo unspecified) | inactive | inactive | inactive | inactive | 28.2 µM (active) | inactive | – | inactive | inactive | inactive
CC(C)C(=O)c1c(C(C)C)nn2ccccc12 | inactive | inactive | inactive | inactive | inactive | inactive | inactive | – | inactive | inactive
CC(C)(C)c1onc(OCP(=O)(O)O)c1CC(N)C(=O)O (stereo unspecified) | inactive | inactive | inactive | inactive | inactive | inactive | inactive | inactive | inactive | inactive
CCN(CC)CCNC(=O)c1cc(Cl)c(N)cc1OC | inactive | inactive | inactive | inactive | inactive | inactive | inactive | inactive | inactive | inactive
CN(C)CCOC(C)(c1ccccc1)c1ccccn1 (stereo unspecified) | inactive | inactive | inactive | inactive | inactive | inactive | inactive | inactive | inactive | inactive
Nc1ncnc2c1ncn2[C@@H]1O[C@H](CO)[C@@H](O)[C@H]1O | inactive | inactive | inactive | inactive | inactive | inactive | – | – | inactive | inactive

SMILES | outcome [1] | Potency [2] | Potency [3] | Potency [4] | Potency [5] | Potency [6] | outcome [7] | outcome [8] | outcome [9] | Potency [10]
C=Cc1c(C)c2cc3[nH]c(cc4nc(cc5nc(cc1[nH]2)C(C)=C5CCC(=O)O)C(CCC(=O)O)=C4C)c(C)c3C=C | inactive | 13.4 µM (active) | inactive | inactive | inactive | 31.6 µM (active) | inactive | inactive | inactive | inactive
C[C@](N)(Cc1ccc(O)cc1)C(=O)O | inactive | inactive | inactive | inactive | inactive | inactive | inactive | inactive | inactive | inactive
CNCCCC1c2ccccc2C=Cc2ccccc21 | inactive | inactive | – | inactive | inactive | – | – | inactive | inactive | inactive
CC(C)NC[C@H](O)c1ccc(O)c(O)c1 | inactive | – | inactive | inactive | inactive | inactive | inactive | inactive | – | inactive
COCCOC(=O)C1=C(C)NC(C)=C(C(=O)OC/C=C/c2ccccc2)C1c1cccc([N+](=O)[O-])c1 (stereo unspecified) | inactive | inactive | inactive | inactive | – | inactive | – | – | inactive | inactive
CN(C)CCCN1c2ccccc2CCc2ccccc21 | – | – | – | – | – | inactive | – | inactive | – | inactive
CCN(CC)C(C)CN1c2ccccc2Sc2ccccc21 (stereo unspecified) | inactive | – | inactive | inactive | 0.0299 µM (active) | inactive | – | – | inactive | inactive
CC1=C(CC(=O)O)c2cc(F)ccc2/C1=C\c1ccc(S(C)=O)cc1 (stereo unspecified) | inactive | – | inactive | inactive | – | inactive | – | inactive | inactive | inactive
CC(C(O)c1ccc(O)cc1)N1CCC(Cc2ccccc2)CC1 (stereo unspecified) | inactive | inactive | inactive | inactive | inactive | inactive | – | – | inactive | 11.2 µM (active)
CC(CN1c2ccccc2Sc2ccccc21)N(C)C (stereo unspecified) | inactive | – | inactive | 39.8 µM (active) | 39.8 µM (active) | inactive | – | inactive | inactive | inactive
CN(C)CCCN1c2ccccc2Sc2ccc(Cl)cc21 | inactive | inactive | inactive | 35.5 µM (active) | – | inactive | – | inactive | – | –
Cc1cc(N)c2ccccc2[n+]1CCCCCCCCCC[n+]1c(C)cc(N)c2ccccc21 | inactive | inactive | 21.2 µM (active) | 50.1 µM (active) | – | inactive | inactive | inactive | inactive | inactive
NC(=O)c1ncn([C@@H]2O[C@H](CO)[C@@H](O)[C@H]2O)n1 | inactive | inactive | – | inactive | inactive | inactive | inactive | – | inactive | inactive
CNC(=O)Oc1ccc2c(c1)[C@]1(C)CCN(C)[C@@H]1N2C | inactive | inactive | inactive | – | inactive | inactive | inactive | inactive | inactive | inactive
OCc1cc(C(O)CNCCCCCCOCCCCc2ccccc2)ccc1O (stereo unspecified) | inactive | inactive | inactive | inactive | – | inactive | – | inactive | inactive | –
COC(=O)C1=C(C)NC(C)=C(C(=O)OC)C1c1ccccc1[N+](=O)[O-] | inactive | – | inactive | – | – | inactive | inactive | inactive | – | inactive
O=C1N=C(O)CN1/N=C/c1ccc(-c2ccc([N+](=O)[O-])cc2)o1 | – | inactive | inactive | inactive | – | inactive | – | inactive | inactive | inactive
CNCC(O)c1ccc(O)c(O)c1 (stereo unspecified) | inactive | – | – | inactive | inactive | inactive | inactive | inactive | inactive | –
NC(N)=NCCC[C@H](N)C(=O)O | inactive | inactive | – | inactive | – | inactive | inactive | inactive | inactive | inactive
CC1=C(/C=C/C(C)=C/C=C/C(C)=C/C(=O)O)C(C)(C)CCC1 | inactive | – | inactive | inactive | – | inactive | inactive | – | inactive | inactive
CCN(CC)CCCC(C)Nc1c2ccc(Cl)cc2nc2ccc(OC)cc12 (stereo unspecified) | inactive | inactive | 15 µM (active) | – | – | inactive | – | inactive | inactive | 11.2 µM (active)
C[C@]12C[C@H](O)[C@H]3[C@@H](CCC4=CC(=O)CC[C@@]43C)[C@@H]1CC[C@@H]2C(=O)CO | inactive | inactive | inactive | inactive | inactive | inactive | – | – | inactive | inactive
N=c1c[n+](N2CCOCC2)[n-]o1 | inactive | – | inactive | inactive | inactive | inactive | inactive | inactive | inactive | inactive
